Results taken from PubChem BioAssay (EPA / NIEHS).
The source made the active and inactive calls. The calls were made as follows: active = hit-call score of the fitted dose curve at least 0.9, where 1 is the maximum; inactive = score below 0.9.

Key:
Details in all cases: mRNA level, 48 h; actives raise or lower the signal
[1] = read-out: Bcl-2 (BAD) gene, BAD (gene 572); experiment: LTEA_HepaRG_BAD: Life Technologies and Expression Analysis (LTEA) Assay for Bcl-2 (BAD) gene using HepaRG (AID 2283469)
How it was run: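 HepaRG, 48 h exposure, 8-pt half-log curve from 100 uM in 0.5% DMSO, duplicates. Readout: TaqMan qRT-PCR for BAD mRNA, housekeeping-normalised (ACTB/GAPDH/POLR2A); gain or loss fitted against DMSO baseline.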

[2] = read-out: Bcl-2 (BAX) gene, BAX (gene 581); experiment: LTEA_HepaRG_BAX: Life Technologies and Expression Analysis (LTEA) Assay for Bcl-2 (BAX) gene using HepaRG (AID 2283470)
How it was run: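 qRT-PCR read-out of BAX mRNA, normalized to three housekeeping genes, after 48 h chemical exposure of human HepaRG cells in serum-free induction medium; eight-point half-log series, top 100 uM, 0.5% DMSO vehicle; bidirectional fit versus DMSO.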

[3] = read-out: adenosine kinase (ADK) gene, ADK (gene 132); experiment: LTEA_HepaRG_ADK: Life Technologies and Expression Analysis (LTEA) Assay for adenosine kinase (ADK) gene using HepaRG (AID 2283471)
How it was run: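 Differentiated HepaRG cells dosed 48 h in serum-free induction medium, 0.5% DMSO vehicle, eight half-log concentrations from 100 uM, in duplicate. ADK mRNA by TaqMan qRT-PCR normalised to ACTB, GAPDH, POLR2A; bidirectional fit versus DMSO.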

[4] = read-out: Alpha-fetoprotein (AFP) gene, AFP (gene 174); experiment: LTEA_HepaRG_AFP: Life Technologies and Expression Analysis (LTEA) Assay for Alpha-fetoprotein (AFP) gene using HepaRG (AID 2283472)
How it was run: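 qRT-PCR (Fluidigm TaqMan) readout of AFP transcript, normalized to three housekeeping genes, fitted bidirectionally against 0.5% DMSO baseline. HepaRG cells received chemicals for 48 h in serum-free induction medium, top concentration 100 uM, half-log steps.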

[5] = read-out: BCL2L11 (gene 10018); experiment: LTEA_HepaRG_BCL2L11: Life Technologies and Expression Analysis (LTEA) Assay for Bcl-2 (BCL2L11) gene using HepaRG (AID 2283473)
How it was run: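 Read-out is BCL2L11 transcript level by qRT-PCR, normalized to three housekeeping genes and fitted bidirectionally against 0.5% DMSO vehicle. HepaRG cells received chemicals for 48 h in serum-free induction medium, 100 uM down in half-log dilutions.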

[6] = read-out: Apolipoprotein A-V (APOA5) gene, APOA5 (gene 116519); experiment: LTEA_HepaRG_APOA5: Life Technologies and Expression Analysis (LTEA) Assay for Apolipoprotein A-V (APOA5) gene using HepaRG (AID 2283474)
How it was run: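 Readout is APOA5 transcript level by qRT-PCR on Fluidigm dynamic arrays, normalized to three housekeeping genes. HepaRG cultures received chemicals for 48 h at up to 100 uM (half-log steps, 0.5% DMSO), with gain or loss scored relative to DMSO.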

[7] = read-out: Apoptosis regulator Bcl-2 (Homo sapiens) (UniProt P10415); experiment: LTEA_HepaRG_BCL2: Life Technologies and Expression Analysis (LTEA) Assay for Bcl-2 gene using HepaRG (AID 2283475)
How it was run: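 qRT-PCR read-out (Fluidigm TaqMan) of BCL2 transcript, normalised to three housekeeping genes, after 48 h chemical exposure of HepaRG cells; 8-point half-log series, top 100 uM, 0.5% DMSO vehicle. Gain or loss of signal fitted relative to DMSO baseline.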

[8] = read-out: Bcl-2 (BID) gene, BID (gene 637); experiment: LTEA_HepaRG_BID: Life Technologies and Expression Analysis (LTEA) Assay for Bcl-2 (BID) gene using HepaRG (AID 2283476)
How it was run: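 HepaRG, 48 h exposure, 8-pt half-log series, top 100 uM, 0.5% DMSO vehicle, duplicates. Readout: BID mRNA by TaqMan qRT-PCR; housekeeping-normalized; bidirectional curve fit vs DMSO baseline.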

[9] = read-out: Caspase-3 (Homo sapiens) (UniProt P42574); experiment: LTEA_HepaRG_CASP3: Life Technologies and Expression Analysis (LTEA) Assay for cysteine-aspartic acid protease (CASP3) using HepaRG (AID 2283477)
How it was run: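 Read-out is CASP3 mRNA level by TaqMan qRT-PCR in human HepaRG cells after 48 h chemical exposure. Eight half-log concentrations topping at 100 uM were tested in 0.5% DMSO; gain or loss was fitted relative to DMSO.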

[10] = read-out: Cytochrome P450 (CYP24A1), CYP24A1 (gene 1591); experiment: LTEA_HepaRG_CYP24A1: Life Technologies and Expression Analysis (LTEA) Assay for Cytochrome P450 (CYP24A1) using HepaRG (AID 2283478)
How it was run: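 HepaRG, 48 h chemical exposure, 8-pt half-log CRC from 100 uM, 0.5% DMSO vehicle, duplicates. Endpoint: CYP24A1 mRNA by Fluidigm TaqMan qRT-PCR, normalized ACTB/GAPDH/POLR2A; gain/loss fit vs DMSO.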

[11] = read-out: Cytochrome P450 (CYP1A2), CYP1A2 (gene 1544); experiment: LTEA_HepaRG_CYP1A2: Life Technologies and Expression Analysis (LTEA) Assay for Cytochrome P450 (CYP1A2) using HepaRG (AID 2283479)
How it was run: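 CYP1A2 transcript induction or loss, quantified by Fluidigm qRT-PCR against three housekeeping genes, was fitted bidirectionally against 0.5% DMSO controls. Human HepaRG cells received eight half-log concentrations from 100 uM over 48 h.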

[12] = read-out: Cytochrome P450 (CYP2B6), CYP2B6 (gene 1555); experiment: LTEA_HepaRG_CYP2B6: Life Technologies and Expression Analysis (LTEA) Assay for Cytochrome P450 (CYP2B6) using HepaRG (AID 2283481)
How it was run: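 HepaRG cells plated 48 h, switched to serum-free induction medium, then dosed 48 h (8 points, half-log from 100 uM, 0.5% DMSO). RNA isolated; CYP2B6 expression measured by qRT-PCR; gain or loss fitted relative to DMSO.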

[13] = read-out: Cytochrome P450 2C19 (Homo sapiens) (UniProt P33261); experiment: LTEA_HepaRG_CYP2C19: Life Technologies and Expression Analysis (LTEA) Assay for CYP2C19 using HepaRG (AID 2283482)
How it was run: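 Transcript levels of CYP2C19 were quantified by qRT-PCR after HepaRG cells were treated for 48 hours with test chemicals up to 100 uM (eight half-log concentrations, 0.5% DMSO vehicle). Gain or loss of signal was fitted relative to DMSO.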

[14] = read-out: CYP2C8 (gene 1558); experiment: LTEA_HepaRG_CYP2C8: Life Technologies and Expression Analysis (LTEA) Assay for CYP2C8 using HepaRG (AID 2283483)
How it was run: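 HepaRG (human liver line), 48 h chemical exposure, 8-pt half-log series from 100 uM, 0.5% DMSO vehicle. Readout: CYP2C8 transcript by qRT-PCR, housekeeping-normalized. Bidirectional fit vs DMSO baseline.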

[15] = read-out: CYP2C9 (gene 1559); experiment: LTEA_HepaRG_CYP2C9: Life Technologies and Expression Analysis (LTEA) Assay for CYP2C9 using HepaRG (AID 2283484)
How it was run: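 HepaRG, 48 h dosing, 8-pt half-log series, top 100 uM, 0.5% DMSO vehicle. Read-out: CYP2C9 transcript by TaqMan qRT-PCR, housekeeping-normalized (ACTB/GAPDH/POLR2A). Gain or loss fitted vs DMSO baseline.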

[16] = read-out: CYP2E1 (gene 1571); experiment: LTEA_HepaRG_CYP2E1: Life Technologies and Expression Analysis (LTEA) Assay for CYP2E1 using HepaRG (AID 2283485)
How it was run: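 CYP2E1 transcript was measured by TaqMan qRT-PCR in human HepaRG cultures after 48 h chemical exposure (top 100 uM, half-log steps, 0.5% DMSO vehicle). Housekeeping-gene normalization; gain or loss fitted relative to DMSO baseline.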

[17] = read-out: CYP4A11 (gene 1579); experiment: LTEA_HepaRG_CYP4A11: Life Technologies and Expression Analysis (LTEA) Assay for CYP4A11 using HepaRG (AID 2283486)
How it was run: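 HepaRG, 48 h chem exposure, 8 conc (100 uM top, half-log), 0.5% DMSO vehicle; qRT-PCR readout, housekeeping-gene normalized; bidirectional curve fit vs DMSO baseline.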

[18] = read-out: Cytochrome P450 3A4 (Homo sapiens) (UniProt P08684); experiment: LTEA_HepaRG_CYP3A4: Life Technologies and Expression Analysis (LTEA) Assay for CYP3A4 using HepaRG (AID 2283487)
How it was run: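 Differentiated HepaRG cells in serum-free induction medium exposed in duplicate for 48 h to 8 half-log concentrations up to 100 uM in 0.5% DMSO. CYP3A4 mRNA measured by qRT-PCR normalized to ACTB, GAPDH and POLR2A; bidirectional fit versus DMSO.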

[19] = read-out: DNA damage-inducible transcript 3 (DDIT3), DDIT3 (gene 1649); experiment: LTEA_HepaRG_DDIT3: Life Technologies and Expression Analysis (LTEA) Assay for DNA damage-inducible transcript 3 (DDIT3) using HepaRG (AID 2283488)
How it was run: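 qRT-PCR readout (Fluidigm TaqMan), housekeeping-normalized to ACTB, GAPDH, POLR2A. HepaRG cells, 48 h exposure, 8-point half-log series from 100 uM in 0.5% DMSO, duplicates. Gain or loss of signal fitted against DMSO baseline.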

[20] = read-out: cysteine-aspartic acid protease (CASP8), CASP8 (gene 841); experiment: LTEA_HepaRG_CASP8: Life Technologies and Expression Analysis (LTEA) Assay for cysteine-aspartic acid protease (CASP8) using HepaRG (AID 2283480)
How it was run: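 qRT-PCR readout of CASP8 mRNA, normalized to three housekeeping genes, after 48 h chemical exposure of HepaRG cells; 8-point half-log series, top 100 uM, 0.5% DMSO vehicle. Bidirectional curve fitting against DMSO baseline.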

Measured: AC50

Chain of Cytochrome P450 2C19 (Homo sapiens) (P33261 whole entry, looked up): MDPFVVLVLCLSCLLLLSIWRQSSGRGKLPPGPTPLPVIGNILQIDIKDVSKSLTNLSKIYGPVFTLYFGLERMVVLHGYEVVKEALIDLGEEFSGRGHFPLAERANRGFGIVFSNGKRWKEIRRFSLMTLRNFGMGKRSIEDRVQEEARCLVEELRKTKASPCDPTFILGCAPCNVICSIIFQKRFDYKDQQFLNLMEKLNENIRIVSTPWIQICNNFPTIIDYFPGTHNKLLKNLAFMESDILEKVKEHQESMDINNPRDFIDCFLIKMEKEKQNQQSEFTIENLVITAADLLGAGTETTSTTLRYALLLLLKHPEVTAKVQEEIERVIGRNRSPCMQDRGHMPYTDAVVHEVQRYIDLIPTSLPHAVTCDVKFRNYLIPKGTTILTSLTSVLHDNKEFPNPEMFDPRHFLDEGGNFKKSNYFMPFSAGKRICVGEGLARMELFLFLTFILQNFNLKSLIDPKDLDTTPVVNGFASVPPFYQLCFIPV
Chain of Caspase-3 (Homo sapiens) (P42574 whole entry, looked up): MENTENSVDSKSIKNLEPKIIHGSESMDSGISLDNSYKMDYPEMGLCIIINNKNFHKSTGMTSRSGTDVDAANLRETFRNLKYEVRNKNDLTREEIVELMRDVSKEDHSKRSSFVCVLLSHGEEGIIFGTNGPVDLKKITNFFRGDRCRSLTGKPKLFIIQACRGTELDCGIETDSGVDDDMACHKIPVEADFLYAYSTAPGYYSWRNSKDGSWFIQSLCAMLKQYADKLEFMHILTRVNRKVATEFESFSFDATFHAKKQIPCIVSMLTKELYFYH
Chain of Apoptosis regulator Bcl-2 (Homo sapiens) (P10415 whole entry, looked up): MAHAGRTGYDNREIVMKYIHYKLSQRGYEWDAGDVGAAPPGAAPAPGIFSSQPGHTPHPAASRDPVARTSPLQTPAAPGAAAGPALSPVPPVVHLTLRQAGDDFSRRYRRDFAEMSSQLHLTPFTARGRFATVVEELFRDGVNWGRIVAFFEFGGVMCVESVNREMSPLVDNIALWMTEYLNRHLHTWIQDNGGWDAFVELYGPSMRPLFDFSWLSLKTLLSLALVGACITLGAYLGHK
Chain of Cytochrome P450 3A4 (Homo sapiens) (P08684 whole entry, looked up): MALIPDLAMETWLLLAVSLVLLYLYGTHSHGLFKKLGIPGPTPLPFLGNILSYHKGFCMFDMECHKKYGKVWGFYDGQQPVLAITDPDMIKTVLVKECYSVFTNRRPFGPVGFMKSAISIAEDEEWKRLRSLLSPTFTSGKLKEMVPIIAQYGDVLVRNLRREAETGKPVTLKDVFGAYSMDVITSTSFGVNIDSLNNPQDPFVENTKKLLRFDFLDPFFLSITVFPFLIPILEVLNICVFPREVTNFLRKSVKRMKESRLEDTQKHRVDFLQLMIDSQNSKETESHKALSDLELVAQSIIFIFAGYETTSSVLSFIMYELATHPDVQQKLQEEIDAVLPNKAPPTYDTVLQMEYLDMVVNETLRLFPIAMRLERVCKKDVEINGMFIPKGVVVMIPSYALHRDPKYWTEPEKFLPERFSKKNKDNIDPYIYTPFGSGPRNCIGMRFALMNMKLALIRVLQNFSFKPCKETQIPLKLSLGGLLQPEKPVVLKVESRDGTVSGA

OC(c1ccc(Cl)cc1)(c1ccc(Cl)cc1)C(Cl)(Cl)Cl
active: [1] 70.1 µM | [2] 78.2 µM | [3] 74 µM | [6] 4.05 µM | [7] 86.4 µM | [8] 85 µM | [9] 50 µM | [12] 11.8 µM | [13] 85.2 µM | [14] 80.6 µM | [15] 81.6 µM | [16] 50 µM | [17] 65.4 µM | [18] 87.6 µM | [19] 77.2 µM
inactive: [4] | [5] | [10] | [11]

CC1(C)CON(Cc2ccccc2Cl)C1=O
inactive: [1] | [2] | [3] | [5] | [6] | [7] | [8] | [9] | [10] | [11] | [20] | [15] | [17] | [19]
active: [12] 2.45 µM | [13] 6.15 µM | [14] 12.8 µM | [16] 31.4 µM | [18] 5.64 µM

COC(=O)c1c(C(F)F)nc(C(F)(F)F)c(C2=NCCS2)c1CC(C)C
active: [11] 50 µM | [12] 19.7 µM | [13] 50 µM | [14] 50 µM | [16] 10.3 µM | [18] 4.46 µM
inactive: [1] | [2] | [3] | [4] | [5] | [6] | [7] | [8] | [9] | [10] | [15] | [17] | [19]

CCOC(=O)C(C)OC(=O)c1cc(Oc2ccc(C(F)(F)F)cc2Cl)ccc1[N+](=O)[O-] (stereo not given)
active: [12] 11.5 µM | [13] 12.9 µM | [14] 12.8 µM | [16] 36.6 µM | [17] 0.598 µM | [18] 4.78 µM
inactive: [1] | [2] | [3] | [5] | [6] | [7] | [8] | [9] | [10] | [11] | [20] | [15] | [19]

CC(C)(C)C(=O)C(Oc1ccc(Cl)cc1)n1cncn1 (stereo not given)
active: [12] 5.18 µM | [13] 10.7 µM | [14] 15.4 µM | [16] 31.1 µM | [17] 50 µM | [18] 2.67 µM
inactive: [1] | [2] | [3] | [4] | [5] | [6] | [7] | [8] | [9] | [10] | [11] | [20] | [15] | [19]

CCN(CC)C(=O)C(C)Oc1cccc2ccccc12 (stereo not given)
active: [4] 73.6 µM | [6] 79.3 µM | [11] 26.4 µM | [12] 12 µM | [13] 12.6 µM | [16] 73.5 µM | [17] 79.1 µM | [18] 2.65 µM
inactive: [1] | [2] | [3] | [5] | [7] | [8] | [9] | [10] | [14] | [15] | [19]
